# From ChEMBL document CHEMBL4808148, “HDAC6 screening dataset using tau-based substrate in an enzymatic assay yields selective inhibitors and activators” (2021)
# Among all 5,600 compounds or so, about 390 (7%) showed an effect of 50% or more. The list comes from a sample in which strong results are over-represented; it also holds similar structures and randomly drawn compounds.
# Biological target: T1, Protein deacetylase HDAC6 (Homo sapiens) (UniProt Q9UBN7)
# T1 sequence (whole entry): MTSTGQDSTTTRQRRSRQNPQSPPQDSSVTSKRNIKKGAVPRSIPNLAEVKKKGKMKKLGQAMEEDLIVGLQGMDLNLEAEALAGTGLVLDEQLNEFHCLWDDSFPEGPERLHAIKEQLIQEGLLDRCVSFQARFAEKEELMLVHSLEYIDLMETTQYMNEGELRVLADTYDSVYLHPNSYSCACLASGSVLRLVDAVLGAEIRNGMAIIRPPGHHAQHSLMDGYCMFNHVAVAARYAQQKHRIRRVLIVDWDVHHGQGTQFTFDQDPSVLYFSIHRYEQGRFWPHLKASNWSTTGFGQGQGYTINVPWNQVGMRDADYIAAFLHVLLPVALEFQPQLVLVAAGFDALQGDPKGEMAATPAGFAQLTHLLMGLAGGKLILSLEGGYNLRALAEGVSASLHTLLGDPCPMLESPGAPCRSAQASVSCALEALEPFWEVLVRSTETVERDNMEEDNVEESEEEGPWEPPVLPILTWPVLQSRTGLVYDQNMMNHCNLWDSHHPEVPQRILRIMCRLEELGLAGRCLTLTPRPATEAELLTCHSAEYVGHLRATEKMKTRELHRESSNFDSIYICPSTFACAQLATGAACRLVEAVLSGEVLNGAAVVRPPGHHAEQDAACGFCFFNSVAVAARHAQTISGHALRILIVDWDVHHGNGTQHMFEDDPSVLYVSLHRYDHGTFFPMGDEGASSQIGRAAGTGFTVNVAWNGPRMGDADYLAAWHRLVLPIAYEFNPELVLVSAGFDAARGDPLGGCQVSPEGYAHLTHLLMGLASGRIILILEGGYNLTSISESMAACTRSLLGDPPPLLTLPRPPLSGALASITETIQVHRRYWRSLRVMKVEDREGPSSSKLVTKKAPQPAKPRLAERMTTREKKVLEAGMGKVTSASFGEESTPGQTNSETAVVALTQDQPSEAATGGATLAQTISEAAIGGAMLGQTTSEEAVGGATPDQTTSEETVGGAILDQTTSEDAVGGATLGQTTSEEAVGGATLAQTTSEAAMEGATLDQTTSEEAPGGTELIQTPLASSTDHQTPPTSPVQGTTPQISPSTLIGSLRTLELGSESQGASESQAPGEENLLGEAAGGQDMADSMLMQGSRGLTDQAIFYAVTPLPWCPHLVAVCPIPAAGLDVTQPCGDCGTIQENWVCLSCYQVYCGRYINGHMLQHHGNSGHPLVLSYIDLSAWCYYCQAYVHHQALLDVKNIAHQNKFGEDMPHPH
# Conditions: at 10 µM
row,SMILES,inhibition
1,O=S(=O)(O)c1ccc2[nH]c(-c3ccccc3)nc2c1,84.1%
2,CCO[C@@H](Cc1ccc(OCCc2ccc(OS(C)(=O)=O)cc2)cc1)C(=O)O,-7.27%
3,CCCCCCCCCCCCCCCC[N+](C)(C)Cc1ccccc1,36.2%
4,O=C(O)C1(c2ccc(-c3ccc(Cl)c(Cl)c3)c(F)c2)CC1,33.4%
5,O=C(O)C1CN(Cc2ccc(-c3nc4cc(Cc5ccccc5F)ccc4s3)c(F)c2)C1,12.2%
6,Cc1csc(S(=O)(=O)N(CC(C)C)c2cc3c(cc2OCc2ccc(C(=O)O)cc2)CCC3)n1,1.78%
7,Cc1c(-c2ccc(O)cc2)n(Cc2ccc(OCCN3CCCCCC3)cc2)c2ccc(O)cc12,86.2%
8,Oc1cc(O)cc(/C=C/c2ccc(O)c(O)c2)c1,85.2%
9,C[C@@H]1CN(CC(=O)Nc2ccc3c(c2)Cc2cccc(-c4cc(=O)cc(N5CCOCC5)o4)c2S3)C[C@H](C)O1,61%
10,C[C@H](NCc1ccc(OCc2cccc(F)c2)cc1)C(N)=O,83.6%
11,Cc1ccc2c(c1CCC(=O)O)CC[C@@H](NS(=O)(=O)c1ccc(Cl)cc1)C2,-3.38%
12,Cc1ccc(-c2ncc[nH]2)cc1NC(=O)c1ccc(OCc2ccccn2)cc1,21.3%
13,CC(C)=CCOc1ccc(/C=C/C(=O)c2ccc(OCC=C(C)C)cc2OCC(=O)O)cc1,-0.94%
14,Oc1ccc2ccccc2c1Cc1c(O)ccc2ccccc12,25.7%
15,COc1cc(Nc2nc3ccccc3nc2NS(=O)(=O)c2ccc(NC(=O)c3ccc(C)c(OC)c3)cc2)cc(OC)c1,17.4%
16,COc1cc([C@H]2Oc3cc([C@H]4Oc5cc(O)cc(O)c5C(=O)[C@@H]4O)ccc3O[C@@H]2CO)ccc1O,15.7%
17,COc1ccc(-c2cc(=O)c3c(O)c(OC)c(O)cc3o2)cc1OC,85.7%
18,CCCCCCC[N+](CC)(CC)CCCCc1ccc(Cl)cc1,11%
19,COc1ccc([C@@H]2CC(=O)c3c(O)cc(O)cc3O2)cc1O,94.9%
20,CCCCOc1ccc(CC(=O)NO)cc1,73%
21,CC(C)(C)c1ccc(C(=O)CCCN2CCC(OC(c3ccccc3)c3ccccc3)CC2)cc1,25.3%
22,O=C(/C=C/c1cccnc1)c1ccncc1,2.24%
23,COc1cc(C)c2c(Oc3cccc(C(F)(F)F)c3)c(OC)cc(NC(C)CCCN)c2n1 (stereo not drawn),19.9%

row,SMILES,inhibition
1,O=C(Nc1ccncc1)c1cc([N+](=O)[O-])ccc1Cl,8.83%
2,O=C(C1CC1)N1CC[C@@H](Cc2n[nH]c(=O)n2-c2ccc(-c3ccc4occc4c3)cc2)C1,39.2%
3,CC(=O)O[C@H]1CC[C@@]2(C)C(=CC[C@@H]3[C@@H]2CC[C@]2(C)C(c4cccnc4)=CC[C@@H]32)C1,15.8%
4,CCC(CC)(NC(=O)C(C)C)C(=O)N[C@@H](CCCNC(=N)N)C(=O)NC1(C(=O)NC(c2ccc(F)cc2)c2ccc(F)cc2)CCCC1,22%
5,CNCCCOc1cc(F)c(-c2c(Cl)nc3ncnn3c2N[C@@H](C)C(F)(F)F)c(F)c1,9.44%
6,O=[N+]([O-])c1cc([N+](=O)[O-])c(/C=C/c2ccc(Cl)c(Cl)c2)cc1/C=C/c1ccc(Cl)c(Cl)c1,7.35%
7,CC(C)c1ccc(-c2cc(=O)c3ccccc3o2)cc1,101%
8,C(#Cc1nc2ncccc2nc1OCCN1CCCC1)c1ccccc1,30.5%
9,CCCCCCCC[N+](C)(C)Cc1ccccc1,-8.69%
10,COc1cc(N2CCC(N(C)C)CC2)ccc1Nc1ncc(Cl)c(Nc2ccccc2P(C)(C)=O)n1,3.02%
11,COc1cc(Br)c(Nc2nc(-c3c(C)nc4ncccn34)cs2)c(Br)c1,-6.53%
12,Cc1cc(-c2ccc3c(c2)CC[C@H]3N2CC3(CCN(C(=O)Cc4cn5cc(C)sc5n4)CC3)C2)ncn1,0.83%
13,O=C(O)CCNc1cc(N2CCc3ccccc3CC2)nc(-c2cccnc2)n1,-1.98%
14,CCOC(=O)COc1ccc2c(c1)C[C@@H](NC[C@H](O)c1cccc(Cl)c1)CC2,16.8%
15,COc1ccc2[nH]c(SCc3ncc(C)c(OC)c3C)nc2c1,62.8%
16,CC1(C(=O)O)NCCc2cc(O)c(O)cc21 (stereo not drawn),-7.17%
17,C[C@@H]1OC(O)[C@H](O)[C@H](O)[C@H]1O (stereo partly drawn),8.33%
18,CC1(C)CNc2cc(NC(=O)c3cccnc3NCc3ccncc3)ccc21,87.1%
19,COc1cccc(OC)c1-c1cc(C(=O)N[C@@H](CC(C)C)C(=O)O)nn1-c1ccnc2cc(Cl)ccc12,6.09%
20,O[C@@H](COc1cccc2ncccc12)CN1CCN([C@@H]2c3ccccc3[C@@H]3[C@H](c4ccccc42)C3(F)F)CC1,10.7%
21,COc1ccc(-c2sc(NC(=O)C(C)(C)C)nc2C)cc1S(=O)(=O)Nc1ccc(O)cc1,-1.39%
22,CN1CC(=O)N=C1NC(=O)Nc1cccc(Cl)c1,89.3%
23,COc1ccc(-c2ccc(=N)n(CCCC(=O)O)n2)cc1,8.71%

row,SMILES,inhibition
1,CCCCOC(=O)c1ccc(O)cc1,86.8%
2,Cc1coc2c1C(=O)C(=O)c1c-2ccc2c1CCCC2(C)C,42%
3,COc1cc2nc(N3CCC(N4CCCCC4)CC3)nc(NC3CCCCCC3)c2cc1OC,0.07%
4,CCCCCCCCCCCC(=O)N(CCO)CCO,14.4%
5,c1ccc2sc(SN3CCOCC3)nc2c1,58.2%
6,CC(C)(C)c1ccc(-c2nc3c(N4CCN(Cc5ccc6nccnc6c5)CC4)cccc3[nH]2)cc1,110%
7,c1ccc2[nH]c(-c3cscn3)nc2c1,97.3%
8,Nc1nc(N)nc(-c2cc(Cl)ccc2Cl)n1,17.2%
9,Cc1cnc(-c2cnc(NCCNc3ccc(C#N)cn3)nc2-c2ccc(Cl)cc2Cl)[nH]1,3.11%
10,N#C/C(=C\c1ccc(O)c(O)c1)C(N)=O,16.6%
11,CCCCCCN(CCCCCC)C(=O)Cc1c(-c2ccc(F)cc2)[nH]c2ccccc12,0.87%
12,CC1(C)CCC(C)(C)c2cc(NC(=O)c3ccc(C(=O)O)cc3)ccc21,17.1%
13,CO[C@@H]1[C@H](OC(=O)/C=C/C=C/C=C/C=C/C(=O)O)CC[C@]2(CO2)[C@H]1[C@@]1(C)O[C@@H]1CC=C(C)C,3.49%
14,CCCCCCCCNC(=O)/C(C#N)=C/c1cn(CCCN(C)C)c2ccccc12,7.03%
15,Cn1c(NC[C@@H](N)Cc2ccccc2)nc(-c2ccncc2)c(-c2ccc3ccccc3c2)c1=O,0.59%
16,Nc1ccc(O)c(C(=O)O)c1,0.62%
17,CC(C)(C)C1CCc2c(sc(NC(=O)c3ccco3)c2C(=O)O)C1 (stereo not drawn),102%
18,CCCCN1CC(O)C(O)C(O)C1CO (stereo not drawn),-6.7%
19,CC(O)(C(=O)Nc1ccc(S(=O)(=O)c2ccccc2)cc1)C(F)(F)F (stereo not drawn),8.38%
20,Cc1cccc(C)c1-n1c(=O)c2cnc(Nc3ccc(N4CCN(C)CC4)cc3)nc2n2c3ccccc3nc12,-1.49%
21,CC1=C(/C=C/C(C)=C/C=C/C(C)CC=O)C(C)(C)CCC1 (stereo not drawn),0.68%
22,COc1cc(/C=C/C(=O)CC(=O)/C=C/c2ccc(O)c(OC)c2)ccc1O,38.8%
